Out of some 52,000 compounds screened, about 1,700 (3.3%) were called active. The entries come from a sample that favours actives as a whole. A number with no mark means an inactive call. No stated cut-off is given here; in the data, active means survival mostly below about 52% (no sharp cut-off); inactive means mostly above about 56%.
These compounds were tested on Wild type (assay: growth inhibition of S. aureus wild type versus tarO mutant, primary screen, teichoic acid synthesis inhibitors, RN4220, OD600 (AID 463173)). Conditions: S. aureus RN4220 wild type/DeltatarO growth, OD600, 18 h, hits give low values, screened at 18.75 µg/mL (by protocol).
`Cc1ccc2sc(N(Cc3cccnc3)C(=O)CCOc3ccccc3)nc2c1C` showed a survival of 63%.
In the case of `O=S(=O)(NCc1nc2cccnc2n1Cc1ccc(F)cc1)c1ccc(Cl)s1`, the survival is reported as -6% (active).
In the case of `O=C(CCC(=O)N1CC2CCCN2c2ccccc21)NCc1ccccc1` (centres undefined), the survival is reported as 88%.
With `CN1C(=O)C(CC(=O)NCC2CCCCC2)SC1=Nc1ccccc1` (centres undefined) the survival was 99%.
`Cc1ccc(CNC(=O)c2ccccc2NC(=O)c2nsc3ccccc23)cc1` gave a survival of 75%.
In the case of `OCCN(CCO)c1ncnc2c1cnn2-c1ccc(F)cc1`, the survival is reported as 1% (active).
Work on `COc1ccc(CC(=O)N2CC(=O)Nc3ccc(Br)cc3C2c2ccc(F)cc2)cc1` (centres undefined) yielded a survival of 64%.
With `Cc1ccc(C(=O)N2CCN(c3ccccc3)CC2)cc1` the survival was 112%.
For `Cc1ccc(-n2c(C)cc(CO)c2C)cc1`, the survival was 100%.
For `Cc1ccc(Cl)cc1NCc1nnc2n1CCCCC2`, the survival was 75%.
With `Clc1ccccc1-c1nnc(-c2ccccc2CNc2ccc(Br)cc2)o1` the survival was 91%.
Work on `Cc1c(Cl)cccc1NC(=O)c1cc2nc(-c3ccc4c(c3)OCO4)cc(C(F)(F)F)n2n1` yielded a survival of 76%.
With `O=C(c1ccccc1)N1CCCC(c2nc3c(nnn3Cc3ccc(F)cc3F)c(=O)[nH]2)C1` (centres undefined) the survival was 104%.
`CC(C)c1ccc(C2c3c(-c4ccccc4O)n[nH]c3C(=O)N2CCc2ccccc2)cc1` (centres undefined) gave a survival of 64%.
`CC(CN1CCCC1)OC(=O)c1ccc(F)cc1` (centres undefined) was tested, and the survival was 109%.
For `COc1ccccc1NC(=O)Cn1nc2c3cc(F)ccc3n(Cc3cccc(C)c3)cc-2c1=O`, the survival was -4% (active).
In the case of `COc1ccc(CNC(=O)c2ccc(-c3nc(CSc4ccc(C)cc4)c(C)o3)cc2)c(OC)c1`, the survival is reported as 1% (active).
Compound `CC(C)c1ccc(C2N=C(N)Nc3nc4ccccc4n32)cc1` (centres undefined) has a survival of 93%.
With `CSc1ccccc1-c1nnc(NC(=O)c2ccc3c(c2)OCCO3)o1` the survival was 123%.
`CCC(=O)Nc1ccc(CC)cc1-c1nc2ccccc2n(CC(=O)Nc2ccccc2C)c1=O` was tested, and the survival was 88%.
Compound `COc1ccc(-c2nc3ccccc3o2)cc1NC(=O)c1ccc(-c2ccc(C)c(Cl)c2)o1` has a survival of 73%.
With `Cc1ccc(-c2cc3ncc(C(=O)c4cc(Cl)c(C)cc4O)cn3n2)cc1` the survival was 91%.
`CC(=O)c1cc2c(cc1N/C(=N/S(=O)(=O)c1ccc(Cl)cc1)c1ccc(F)cc1)OCO2` showed a survival of 80%.
`O=C(Nc1ccccc1)N(Cc1c[nH]c2ccccc12)C1CCCCCC1` gave a survival of 48%.
For `O=C(NCC1CCN(Cc2cccc(Cl)c2)CC1)Nc1cc(Cl)ccc1Cl`, the survival was -1% (active).
Work on `CC(C)N(Cc1ccccc1)C(=O)Cn1ncc2c3ccccc3n(Cc3ccccc3)c2c1=O` yielded a survival of 96%.
`COc1ccc(-c2nc3sc(CCNC(=O)C(=O)Nc4cc(C)cc(C)c4)c(C)n3n2)cc1` showed a survival of 89%.
`N#Cc1c(N2C(=O)C3C4C=CC(C4)C3C2=O)sc2c1CCCC2` (centres undefined) gave a survival of 108%.
In the case of `Cc1ccc(OCCn2c(C3CC(=O)N(Cc4ccc(F)cc4)C3)nc3ccccc32)c(C)c1` (centres undefined), the survival is reported as -15% (active).
`CCOC(=O)N1CCC(NC(=O)c2cnn(-c3cccc(Cl)c3C)c2C2CCN(C(=O)OC(C)(C)C)CC2)CC1` was tested, and the survival was -3% (active).
`CCOc1ccc(NS(=O)(=O)c2ccc3[nH]cc(C(=O)N4CCCCCC4)c(=O)c3c2)cc1` was tested, and the survival was 122%.
For `Cc1cccc(-c2nc(CSCC(=O)N3CCN(c4cccc(C)c4C)CC3)c(C)o2)c1`, the survival was 0% (active).
`CC(C)C(NS(=O)(=O)c1cccc2cccnc12)C(=O)Nc1ccc(OC(F)(F)F)cc1` (centres undefined) gave a survival of 100%.
For `CC(C)OC(=O)CSc1nnc(CNc2ccc(F)cc2)n1C1CCCCC1`, the survival was 108%.
Compound `O=C(COCc1cc(-c2cccs2)on1)Nc1cccc(Cl)c1Cl` has a survival of 59%.
In the case of `Cc1cccc2c1N(Cc1ccccc1OCCC(C)C)C(=O)C2=O`, the survival is reported as 25% (active).
In the case of `Cc1ccc(Cl)cc1N1CCN(C(=O)c2cc(S(=O)(=O)N3CCCC3)c[nH]2)CC1`, the survival is reported as 77%.
For `CC(C)OCCCn1c(=O)c2ccccc2n2c(-c3cc(Cl)ccc3O)nnc12`, the survival was 94%.
With `Cc1ccc(N(CC(=O)Nc2ccc(Br)c(C)c2)S(=O)(=O)c2cccs2)cc1` the survival was 82%.
Work on `Cc1ccc(CNC(=O)CCCCCn2c(=O)c3sccc3n(CC(=O)N(C)c3ccccc3)c2=O)cc1` yielded a survival of 83%.
In the case of `COc1ccc(NC(=O)C(C)Sc2cc(-c3ccccc3)nc(C)n2)cc1Cl` (centres undefined), the survival is reported as 81%.
With `Cc1cccn2c(=O)c(C(=O)N3CCN(c4ccccc4)CC3)cnc12` the survival was 22%.
Compound `CC(=O)N1CCc2cc(S(=O)(=O)NC(Cc3ccccc3)C(=O)Nc3ccc(C)cc3C)ccc21` (centres undefined) has a survival of 74%.
`CCN(CCCNC(=O)c1cc2c(Cl)nc3ccccc3c2s1)Cc1ccccc1` showed a survival of 96%.
`COC(=O)c1c(NC(=O)CCCOc2cccc(C)c2)sc2c1C(C(=O)OC)CC2` (centres undefined) was tested, and the survival was -3% (active).
For `Cc1ccccc1CCNC(=O)c1cc2ccccn2n1`, the survival was 84%.
`Fc1ccc(CNc2cc(-c3ccccc3)nc3nncn23)cc1` was tested, and the survival was 29%.
`Cc1ccccc1C(=O)NCC(c1ccc(N(C)C)cc1)N1CCCC1` (centres undefined) gave a survival of 66%.
With `CCCCn1c(SCc2ccccc2C#N)nc2c(sc3ccccc32)c1=O` the survival was 14% (active).
For `COc1cc(Cl)c(C)cc1NC(=O)c1cnn(-c2ccc(C)cc2)c1-n1cccc1`, the survival was 65%.
With `Cc1ccc(Cc2c(C)nc3nc(SCC(=O)NCCC(C)C)nn3c2C)cc1` the survival was 64%.
`COc1ccccc1NC(=O)c1c(NC(=O)c2cccs2)sc2c1CCC(C(C)(C)C)C2` (centres undefined) was tested, and the survival was 118%.
`CCOc1ccc(Cn2c(CNS(=O)(=O)c3ccc(CC)cc3)nc3cccnc32)cc1` gave a survival of 69%.
With `COc1ccccc1OCCn1c(NC(=O)c2ccccc2Cl)nc2ccccc21` the survival was -10% (active).
Work on `COc1cccc(NC(=O)C2CCC(CNS(=O)(=O)c3ccc4c(c3)CC(C)N4C(C)=O)CC2)c1` (centres undefined) yielded a survival of 95%.
Work on `COc1cccc(OCc2nnc(SCC(=O)O)o2)c1` yielded a survival of 98%.
`C=C(C)Cn1c(=O)c2c(nc3n2CCN3c2ccc(F)cc2)n(C)c1=O` was tested, and the survival was 85%.
For `COc1ccc(-c2cc(C(F)(F)F)nc(SCC(=O)N(C)Cc3ccccc3)n2)cc1`, the survival was -1% (active).
For `CCOc1ccc(NC(=O)Cn2cc(C(=O)C3CC3)c3ccccc32)cc1`, the survival was 78%.
For `Cc1cccc(Nc2nc(-c3ccccc3)c3cc(C)ccc3n2)c1`, the survival was 11% (active).
`COc1ccc(C(=O)N2CCC(C(=O)Nc3ccc(Cl)cc3)CC2)cc1` gave a survival of 122%.
For `CCc1ccc(NC(=O)CN2CCN(C3CCCCC3)C(=O)C2=O)cc1`, the survival was 77%.
In the case of `O=S(=O)(c1cccc(Cl)c1)c1nnn2c1nc(NC1CCCC1)c1sccc12`, the survival is reported as 95%.
`Cc1ccc(C)c(NC(=O)Nc2cccc(-c3cn4cccnc4n3)c2)c1` gave a survival of 71%.
`Cc1ccc(NC(=O)Cn2c(=O)n(Cc3ccccc3)c(=O)c3sc4ccccc4c32)cc1` gave a survival of 93%.
`COc1cccc(C2C(C(=O)Nc3ccc(Cl)cc3)=C(C)Nc3c(C(=O)Nc4ccccc4)cnn32)c1OC` (centres undefined) was tested, and the survival was 93%.
For `Cc1ccc(-n2nnc3c(sc4nc(C)c(C)cc43)c2=O)cc1Cl`, the survival was 84%.
In the case of `CCCCC(=O)N1c2ccccc2C(C)(c2ccccc2)CC1(C)C` (centres undefined), the survival is reported as -2% (active).
With `Cc1ccc(CCNC(=O)CCSCc2ccc(Cl)cc2)cc1` the survival was 72%.
`O=C(NC1CCCCCC1)c1ccc(CS(=O)c2ccc(Br)cc2)o1` (centres undefined) was tested, and the survival was 94%.
For `Cc1oc(-c2ccccc2F)nc1CSCC(=O)N1CCN(c2ccccc2)CC1`, the survival was 62%.
With `O=C(Nc1cc(-c2nc3cc(Cl)ccc3o2)ccc1Cl)c1cccs1` the survival was 79%.
Compound `Cc1cc(C)cc(N2C(=O)N(Cc3cc(=O)n4ccccc4n3)c3ccccc3S2(=O)=O)c1` has a survival of 127%.
Work on `COc1ccc(CCC(=O)NCc2nc3cccnc3n2Cc2ccc(F)cc2)cc1` yielded a survival of 123%.
With `O=c1c2oc3ccccc3c2n(Cc2cccc(F)c2)c(=O)n1Cc1ccc2c(c1)OCO2` the survival was 86%.
`Cc1cccc(N(CC(=O)NC(C)c2ccccc2)S(=O)(=O)c2ccccc2)c1C` (centres undefined) was tested, and the survival was 79%.
`CCOC(=O)c1c(C)[nH]c(C)c1S(=O)(=O)NCC(=O)Nc1cc(Cl)ccc1OC` was tested, and the survival was -6% (active).
Compound `Cc1cccc(NC(=O)C(=O)c2cc(C)n(-c3ccccc3)c2C)c1C` has a survival of 79%.
`CCOC(=O)c1cccc(NC(=O)CCCn2c(C)c3cnn(-c4ccccc4)c(=O)c3c2C)c1` gave a survival of 77%.
Compound `Cc1cccc(OCCCn2c(CCNC(=O)C(C)(C)C)nc3ccccc32)c1` has a survival of 84%.
`CCn1c(=O)c2cc(C(=O)N3CCN(c4cccc(OC)c4)CC3)sc2c2ccccc21` gave a survival of 69%.
With `CCOC(=O)CNc1cccc(Cl)c1` the survival was 112%.
`CCCCc1nn2c(=O)cc(COC(=O)c3cccc(NC(=O)c4cccc(Cl)c4)c3)nc2s1` showed a survival of 85%.
`O=C(COc1ccc(Cl)cc1)NCCc1csc(-c2ccc(F)cc2)n1` showed a survival of 73%.
`CSc1cccc(NC(=O)c2cccc(N3CCCS3(=O)=O)c2)c1` showed a survival of 115%.
For `Cc1ccc(-c2nnc(SCc3ccccc3C)o2)cc1`, the survival was -4% (active).
`CCc1ccc2oc(-c3cc(NC(=O)c4cccs4)ccc3Cl)nc2c1` gave a survival of 12%.
`COc1cccc(C(=O)Nc2cc3c(cc2C(=O)c2ccc(C)cc2)OCCO3)c1` gave a survival of 71%.
With `CN(Cc1ccccc1)c1nc(-c2ccc(F)cc2)cc(C(F)(F)F)n1` the survival was 80%.
For `O=c1c(N2CCN(c3cccc(C(F)(F)F)c3)CC2)csc2ccc(Cl)cc12`, the survival was 74%.
For `C=CCN1C2=NCCCN2c2ccccc21`, the survival was 113%.
`CCCOc1ccc(NC(=O)CC2C(=O)N(c3ccc(C)cc3)C(=O)N2C(C)C)cc1` (centres undefined) showed a survival of 133%.
In the case of `COc1ccc(CCC(=O)NCc2nc3cccnc3n2Cc2cccc(OC)c2)cc1`, the survival is reported as 73%.
For `Cc1ccccc1Nc1c(-c2ccsc2)nc2c(C)cccn12`, the survival was 0% (active).

From PubChem BioAssay AID463173 (ICCB-Longwood Screening Facility, Harvard Medical School, 2010)
